Values joined by “and” are separate entries in the source; they are usually repeats but may differ in a detail not shown here. Identical values can stand only once. Records with an inconclusive call do not appear. A structure can be active in one record and inactive in another. Active and inactive are the calls of the source. Rule for the calls, unless noted: active = hit-call score of the fitted dose curve at least 0.9, where 1 is the maximum; inactive = score below 0.9.
Assays:
[1] = BSK_BT_PBMCCytotoxicity: PBMC Cytotoxicity Assessment in the BioMAP Diversity Plus: BT Assay (AID 2284225); settings: primary human B cells with PBMC;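 note: PBMC viability measured by Alamar Blue dye reduction fluorescence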
Outline: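 Viability by Alamar Blue reduction (6 h, ex/em 546/580 nm) after 90 h culture of SEB/TSST-1-activated PBMC (20 ng/mL each) given compound 1 h before activation. DMSO served as baseline for curve fitting.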

[2] = read-out: Secreted IgG (sIgG), gene 3500; assay: BSK_BT_sIgG: BioMAP Diversity Plus: BT Assay for Secreted IgG (sIgG) Biomarker Activity (AID 2284226); settings: primary human B cells with PBMC
Outline: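 Cells (B cells with peripheral blood mononuclear cells) are dosed, cultured 24 h, then supernatant IgG is measured by ELISA. DMSO serves as negative control; curves are fitted for signal increase.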

[3] = BSK_BT_Bcell_Proliferation: Viability Assessment in the BioMAP Diversity Plus: BT Assay for B cell Proliferation (AID 2284227); settings: primary human B cells with PBMC
Outline: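 Using a human primary B cell–PBMC co-culture, the assay measures total protein by sulforhodamine B absorbance as a gauge of proliferation after 72 h. Analysis followed the positive fitting direction with DMSO as baseline.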

[4] = read-out: Interleukin 6 (IL6), IL6 (gene 3569); assay: BSK_BT_xIL6: BioMAP Diversity Plus: BT Assay for Interleukin 6 (IL6) Biomarker Activity (AID 2284228); settings: primary human B cells with PBMC
Outline: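 B cells and peripheral blood mononuclear cells (human primary co-culture) were dosed with chemical, and after 24 h IL-6 released into the medium was measured by Luminex xMAP. Responses were analysed as gain of signal over DMSO control.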

[5] = read-out: Interleukin 17A (IL17A), IL17A (gene 3605); assay: BSK_BT_xIL17A: BioMAP Diversity Plus: BT Assay for Interleukin 17A (IL17A) Biomarker Activity (AID 2284229); settings: primary human B cells with PBMC
Outline: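 Secreted IL-17A was the measured endpoint, read by Luminex xMAP multiplex in supernatants of a human B cell/PBMC co-culture harvested 24 h after chemical dosing. Signal increase relative to DMSO defined activity.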

[6] = read-out: Tumor necrosis factor (Homo sapiens) (UniProt P01375); assay: BSK_BT_xTNFa: BioMAP Diversity Plus: BT Assay for Tumor necrosis factor alpha (TNF-alpha) Biomarker Activity (AID 2284230); settings: primary human B cells with PBMC
Outline: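 Endpoint derived in the positive direction versus DMSO vehicle. Cells: B cells together with PBMC, exposed 24 h before TNF-alpha in the medium was read on the Luminex xMAP platform.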

[7] = read-out: Vascular cell adhesion molecule 1 (VCAM1), VCAM1 (gene 7412); assay: BSK_MyoF_VCAM1: BioMAP Diversity Plus: MyoF Assay for Vascular cell adhesion molecule 1 (VCAM1) Biomarker Activity (AID 2284231); settings: primary human lung fibroblasts
Outline: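 ELISA read-out of VCAM-1 on human lung fibroblasts 24 h after chemical treatment, with positive-direction curve fitting relative to DMSO controls. Parallel cultures were stained with sulforhodamine B for total protein to flag overt cytotoxicity.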

[8] = read-out: Collagen I, COL1A1 (gene 1277); assay: BSK_MyoF_CollagenI: BioMAP Diversity Plus: MyoF Assay for Collagen I Biomarker Activity (AID 2284238); settings: primary human lung fibroblasts
Outline: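 Lung fibroblasts (human primary) dosed, 24 h; Collagen I by ELISA; positive-direction fit vs DMSO control. Parallel SRB total-protein staining (0.1% SRB, 10% TCA fixation, 560 nm) flags overt cytotoxicity.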

[9] = read-out: Collagen III, COL3A1 (gene 1281); assay: BSK_MyoF_CollagenIII: BioMAP Diversity Plus: MyoF Assay for Collagen III Biomarker Activity (AID 2284239); settings: primary human lung fibroblasts
Outline: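 ELISA read-out of collagen III from human lung fibroblasts after 24 h of chemical treatment. The DMSO control served as negative control and baseline, with values fitted in the positive direction.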

[10] = read-out: Interleukin 17F (IL17F), IL17F (gene 112744); assay: BSK_BT_xIL17F: BioMAP Diversity Plus: BT Assay for Interleukin 17F (IL17F) Biomarker Activity (AID 2284243); settings: primary human B cells with PBMC
Outline: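 Compound was added to co-cultures of human B cells and PBMC. After 24 hours, IL-17F released into the medium was measured with LumineX xMAP technology. Responses were then fitted upward relative to DMSO.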

[11] = read-out: Actin alpha 1 (ACTA1), ACTA1 (gene 58); assay: BSK_MyoF_ACTA1: BioMAP Diversity Plus: MyoF Assay for Actin alpha 1 (ACTA1) Biomarker Activity (AID 2284244); settings: primary human lung fibroblasts
Outline: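 Cells were exposed to chemical for 24 h before a-SMA levels were quantified by ELISA in human lung fibroblasts. Increases were fitted against DMSO as negative control; parallel SRB staining (0.1% after 10% TCA fixation, 560 nm) assessed cytotoxicity.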

[12] = read-out: Interleukin 2 (IL2), IL2 (gene 3558); assay: BSK_BT_xIL2: BioMAP Diversity Plus: BT Assay for Interleukin 2 (IL2) Biomarker Activity (AID 2284245); settings: primary human B cells with PBMC
Outline: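 The BT system combines human B cells with peripheral blood mononuclear cells. Twenty-four hours after chemical dosing, secreted IL-2 was measured with xMAP bead technology, and responses were analyzed as increases over DMSO controls.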

[13] = TAMU_PeakParms_SingleDonor1434_QT: Texas A&M University (TAMU) 1.5-hr Human Induced Pluripotent Stem Cell (iPSC)-derived Cardiomyocytes Calcium (Ca+2) Flux Assay for Cardiotoxicity: QT (decay-rise ratio) (AID 2284235; active = hit-call score of the fitted dose curve at least 0.9, where 1 is the maximum)
Outline: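 Decay/rise ratio of calcium-flux fluorescence scored after 90 min exposure (37C) of donor 1434 iPSC cardiomyocytes to 0.2–100 uM (0.5% DMSO). Beat-cessation and severe-notch points removed; POD is EC05, a 5% rise over DMSO.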

[14] = CCTE_Mundy_HCI_Cortical_NOG_BPCount: CCTE's Neurite Outgrowth Assay in rat cortical cells for Branch Point Count, Mundy Lab (AID 2284237);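 for AC50: branch points counted about two days after chemical exposure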
Outline: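 Measured 50.33 h after dosing, this morphology endpoint uses rat primary cortical cultures labelled for betaIII-tubulin. Branch points are quantified by high-content imaging, with DMSO as negative control and baseline.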

[15] = CCTE_Mundy_HCI_hNP1_Casp3_7: CCTE's Caspase-Glo 3/7 Assay in human neuroprogenitor cells for Apoptosis, Mundy Lab (AID 2284240)
Outline: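 Neuroepithelial-lineage stem cells from WA09 embryonic cells were treated with chemicals after 40–44 h of culture. Twenty-four hours later, caspase-3/7 activation was detected luminescently after a 30 min room-temperature reagent step, with DMSO as baseline.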

[16] = CCTE_Mundy_HCI_hNP1_CellTiter: CCTE's Cell Titer-Glo 2 Assay in human neuroprogenitor cells for Viability, Mundy Lab (AID 2284241; active = hit-call score of the fitted dose curve at least 0.9, where 1 is the maximum;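 for AC50: a hit is a drop in ATP luminescence versus DMSO meaning reduced viability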)
Outline: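 Measures ATP content in human neural progenitors derived from WA09 embryonic cells. Read-out at 26.5 hours after dosing, with DMSO serving as the negative control and baseline.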

[17] = CCTE_Mundy_HCI_Cortical_Synap_Neur_Matur_NeuronCount: CCTE's Synaptogenesis and Neurite Maturation Assay in rat cortical cells for Neuron Count, Mundy Lab (AID 2284242; active = hit-call score of the fitted dose curve at least 0.9, where 1 is the maximum;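 for AC50: neuron number from Hoechst nuclei and MAP2 staining by high-content imaging; hits reduce neuron count versus DMSO baseline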)
Outline: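 Cortical cells from rat are plated, treated with AraC at DIV 5, and exposed to test chemicals with a media change at DIV 7. At DIV 12 they are fixed and immunostained (MAP2, synaptophysin), and imaged neuron counts are compared against DMSO controls.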

[18] = TAMU_HCS_1.5hr_SingleDonor1434_Cytotoxicity: Cytotoxicity Assessment using High-content Screening (HCS) Fluorescent Imaging for the Texas A&M University (TAMU) 1.5-hr Human Induced Pluripotent Stem Cell (iPSC)-derived Cardiotoxicity Assay (AID 2284234; active = hit-call score of the fitted dose curve at least 0.9, where 1 is the maximum)
Outline: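 Nuclear counts from Hoechst 33342 imaging define cytotoxicity here, with EC10 (10% cell-count loss relative to DMSO) as point of departure. iPSC cardiomyocytes received 0.2-100 uM test chemical in 0.5% DMSO for 1.5 h at 37 C.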

[19] = CCTE_Mundy_HCI_Cortical_NOG_NeuronCount: CCTE's Neurite Outgrowth Assay in rat cortical cells for Neuron Count, Mundy Lab (AID 2284236; active = hit-call score of the fitted dose curve at least 0.9, where 1 is the maximum;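 note: neurons counted by imaging betaIII-tubulin and Hoechst stained cortical cells; cells exposed to compound for about 48 hours before fixation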)
Outline: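 Read-out: neuron number by high-content imaging of betaIII-tubulin (Alexa Fluor-488) and Hoechst-labelled rat primary cortical cells.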

[20] = UKN2_HCS_IMR90_cell_viability: Viability Assessment in the University of Konstanz (UKN) Leist Lab Neural Crest Cell Migration Assay in human induced IMR90 Pluripotent Stem Cells (UKN2) (AID 2284233);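 note: viability of neural crest cells differentiated from IMR90 iPSC measured by calcein-AM fluorescence imaging; cells exposed to compound for 24 h after a 24 h migration phase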
Outline: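 cMINC format, iPSC-derived neural crest (IMR90); 24 h migration (EGF/FGF, N2-S), then 24 h toxicant. Calcein-AM/H-33342 stain 30 min; fluorescence intensity by HCS; DMSO-normalised, bidirectional fitting.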

Measured: AC50

Tumor necrosis factor (Homo sapiens), sequence (P01375 whole entry, looked up): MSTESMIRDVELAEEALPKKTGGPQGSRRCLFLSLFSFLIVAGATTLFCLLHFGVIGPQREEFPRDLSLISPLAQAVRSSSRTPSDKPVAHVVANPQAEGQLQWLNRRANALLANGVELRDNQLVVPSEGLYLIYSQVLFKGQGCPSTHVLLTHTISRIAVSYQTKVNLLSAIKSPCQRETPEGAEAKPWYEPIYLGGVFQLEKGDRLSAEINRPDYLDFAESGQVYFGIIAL

O=C(O)C(F)(F)C(F)(F)C(F)(F)C(F)(F)C(F)(F)C(F)(F)C(F)(F)C(F)(F)F
active: [3] 30 µM | [6] 49.8 µM | [7] 30 µM and 42.6 µM | [8] 37.9 µM and 34.1 µM | [9] 46.8 µM and 47.6 µM | [11] 30 µM and 40.3 µM
inactive: [1] | [2] | [3] | [4] | [5] | [6] | [10] | [12]

C=CC(N)=O
inactive: [13] | [14] | [15] | [16] | [17]

ClC1=C(Cl)[C@]2(Cl)[C@@H]3[C@@H]4C[C@@H]([C@H]5O[C@@H]45)[C@@H]3[C@@]1(Cl)C2(Cl)Cl
active: [19] 21.7 µM | [15] 15 µM | [17] 25 µM
inactive: [18] | [13]

ClC1=C(Cl)[C@]2(Cl)[C@@H]3[C@@H](Cl)[C@H]4O[C@H]4[C@@H]3C1(Cl)C2(Cl)Cl
active: [19] 34.2 µM | [14] 9.79 µM | [15] 30.3 µM | [16] 35.9 µM | [17] 7.22 µM

O=C(O)C(F)(F)C(F)(F)C(F)(F)C(F)(F)C(F)(F)C(F)(F)C(F)(F)C(F)(F)C(F)(F)F
inactive: [1] | [2] | [3] | [4] | [5] | [6] | [15] | [16] | [10] | [12]
active: [1] 5.95 µM | [3] 20.4 µM | [5] 37.8 µM | [7] 48.6 µM and 44.7 µM | [8] 15.8 µM and 18.9 µM | [9] 26.2 µM and 19.1 µM | [11] 45.3 µM and 23.6 µM

CCOP(=S)(OCC)SCSC(C)(C)C
inactive: [20] | [15] | [16]
active: [19] 68.1 µM | [17] 9.92 µM and 25.5 µM

CO/C=C(/C(=O)OC)c1ccccc1COc1cccc(C(F)(F)F)n1
active: [20] 50 µM | [19] 2.81 µM | [14] 1.28 µM | [15] 21.7 µM | [16] 81.5 µM | [17] 0.935 µM

COc1ccc(O)c(C(C)(C)C)c1
inactive: [14] | [15] | [16] | [17]

O=S(=O)(O)C(F)(F)C(F)(F)C(F)(F)C(F)(F)C(F)(F)C(F)(F)F
inactive: [1] | [2] | [3] | [4] | [5] | [6] | [7] | [20] | [19] | [14] | [8] | [9] | [15] | [16] | [10] | [11] | [12]

Sc1ccccc1
inactive: [1] | [2] | [3] | [4] | [5] | [6] | [7] | [8] | [9] | [10] | [11] | [12]

Oc1c(Cl)c(Cl)c(Cl)c(Cl)c1Cl
active: [2] 27 µM | [7] 2.41 µM | [8] 2.58 µM | [9] 4.07 µM | [11] 10.3 µM
inactive: [1] | [3] | [4] | [5] | [6] | [10] | [12]

NS(=O)(=O)C(F)(F)C(F)(F)C(F)(F)C(F)(F)C(F)(F)C(F)(F)C(F)(F)C(F)(F)F
active: [2] 23.8 µM and 45.3 µM | [4] 44.5 µM and 43.1 µM | [5] 46.5 µM | [6] 46.3 µM and 25 µM | [7] 20.2 µM and 26.5 µM | [8] 22.6 µM | [9] 26.2 µM and 28.7 µM | [10] 35.5 µM and 45.9 µM | [11] 10.9 µM and 12 µM
inactive: [1] | [3] | [5] | [15] | [12]

O=S(=O)(O)C(F)(F)C(F)(F)C(F)(F)C(F)(F)F
inactive: [1] | [2] | [3] | [4] | [5] | [6] | [7] | [20] | [19] | [14] | [8] | [9] | [15] | [16] | [10] | [11] | [12]

O=C(O)C(F)(F)C(F)(F)C(F)(F)C(F)(F)C(F)(F)F
inactive: [1] | [2] | [3] | [4] | [5] | [6] | [7] | [8] | [9] | [10] | [11] | [12]

— PubChem BioAssay (EPA / NIEHS)
